# Compound activity from PubChem.
# Shiga inhibitor – inhibitors of Shiga toxin in Vero cells. Vero cells, Shiga toxin protein synthesis inhibition reporter. inhibition, % at 38.7 µM. hit rate 9.2% among 290,000; in the data active = inhibition mostly above about 28%, no sharp cut-off; inactive = mostly below about 43%; also: 0% is about no effect
# HCMV antiviral – inhibitors of human cytomegalovirus | hit rate 4.5% among 410,000 | activity change, negative = inhibition, % at 57.5 µM | HFF cells, HCMV-luciferase reporter, 72 h; hits give low values | AID 1259415; in the data active = activity change below about -60%; inconclusive = no clear call, values can overlap the other calls; inactive = above about -39%; also: % is scaled to controls: 0 for no effect and ±100 for the full control effect
#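 Two-dose cell screen: HFF monolayers treated with compounds and infected with luciferase-expressing HCMV at 1 PFU/cell, 72 h at 37C, then lysed for luciferase measurement.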
# Pf growth 96h – P. falciparum growth inhibition at 96 hours | P. falciparum luciferase reporter growth, 96 h | Potency, µM (titrated, usually from 28.7 µM), inactives show at the highest dose activity change, negative = inhibition, usual class: inhibitors | hit rate 6.9% among 320,000; also: potency is read from the fitted curve at half-maximal effect; % is scaled to controls: 0 for no effect and ±100 for the full control effect
#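 Two parasite generations (96 h, 37 C, 5% CO2) of compound exposure in infected erythrocytes (0.05% parasitemia, 2% hematocrit). Luciferase-reporter P. falciparum; decreased luminescence indicates inhibited growth, aimed at apicoplast-acting delayed death.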
# Pf growth 48h – inhibits P. falciparum growth in the first generation, 48 h; P. falciparum luciferase growth in erythrocytes, 48 h; Potency, µM (series often up to 28.7 µM), without a hit: at the highest dose activity change, negative = inhibition, usual class: inhibitors; hit rate 5.9% among 310,000; AID 504832; also: potency is read from the fitted curve at half-maximal effect; % is scaled to controls: 0 for no effect and ±100 for the full control effect
#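 Firefly luciferase activity from engineered P. falciparum reports growth; inhibitors lower the luminescent signal. Cultures contained 2% hematocrit erythrocytes at 0.1% final parasitemia.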
# CHX counter – counter-screen for Shiga toxin inhibitors: cycloheximide protein synthesis inhibition; cell reporter, cycloheximide protein synthesis inhibition counterscreen; max response, %; hit rate 12% among 300,000; AID 2314; in the data active = max response mostly above about 13%, no sharp cut-off; inactive = mostly below about 14%; also: read at 38.3 µM for the half of the compounds with a filed dose; 0% is about no effect
# * marks the source's active call; other numbers are inactive results; ? = inconclusive; nt = no result given; ! = not confirmed by another sample; [ ] = remark or other dose. Only some compounds are listed: those with a hit (about 20% of all), similar ones and a draw of the others. Unless noted, calls follow the shape of the dose curve; as a rule, active = well fitted inhibition curve with a large enough effect; inconclusive = small, poorly fitted or top-dose-only effect, or another doubt; inactive = no such curve, though single readings can be large or run the other way.
SMILES,Shiga inhibitor,HCMV antiviral,Pf growth 96h,Pf growth 48h,CHX counter
CC(C)N(Cc1nc(-c2ccc(Cl)cc2)no1)Cc1nccn1C,5.8,?,?,?,10.4
Cc1ccc(NC(=O)NCCN2CCCCC2)cc1C,18.9,3.4,16.5µM*,2.4%,8.1
NC(=O)c1nsc(C(=O)N(c2ccccc2)C(C(=O)NCC2CCCO2)c2ccc3ncccc3c2)c1N (centres undefined),-8.7,-37.2,?,11.7µM*,-7.4
CC(O)/C=C/c1cccc[n+]1C (centres undefined),-19.5,-10.7,?,?,15.6
O=C(Nc1ccc(-c2nc3ccccc3o2)cc1)c1cc(-n2cnnc2)ccc1Cl,56.0*,-96.6*,14.7µM*,11.7µM*,22.5*
CC(C)C(=O)NNC(=O)CSc1ncnc2c1cnn2-c1ccccc1Cl,-5.1,-65.1*,-22.3%,2.2%[0.00184 µM],4.2
COc1ccccc1CNC1CCN(Cc2ccccc2)CC1,-3.6,8.8,?,-13.9%,-2.4
COCCCN1C(=O)C(CC(=O)NCCCN(C)C)CC(C(=O)N2CCCCCC2)=C1C (centres undefined),nt,-13.2,nt,nt,nt
OCc1ccc(-c2ccc(-c3ccc(CO)s3)o2)s1,41.6*,nt,nt,nt,53.2*
CCCCCn1ccc(=N)cc1,-1.2,-72.8*,1.47µM*,4.15µM*,4.8
Nc1nc(SCC(=O)N2CCCc3ccccc32)[nH]c(=O)c1-c1ccccc1,54.0*,9.3,0.0%,14.0%,34.4*
COc1ccc(-n2c(SCC(=O)N3CCOCC3)nnc2C(C)N2CCCCC2)cc1 (centres undefined),25.6,nt,-3.0%,-6.6%,-3.7
Cn1c(/C=C/c2ccccc2[N+](=O)[O-])nc2ccccc2c1=O,33.4,6.3,-27.4%,-17.7%,9.2*
O=C(CN1CCSC1=O)N1CCN(S(=O)(=O)c2ccc(Cl)cc2)CC1,nt,-60.4*,?,23.6%,nt
Cc1nnc2sc(SCc3ccc(Cl)cc3)nn2c1=O,-9.0,-20.8,1.04µM*,?,-5.0
COC(=O)c1cc(NC(=O)c2c(F)c(F)c(F)c(F)c2F)cc(C(=O)OC)c1,1.2,-62.6*,?,4.7%,-2.3
COc1cccc(C(C(=O)NC2CCCC2)N2CCN(c3cc(C)nc4ccccc34)CC2)c1OC (centres undefined),nt,-36.4,nt,nt,nt
Cc1cc(C)nc(SCc2csc(-c3ccccc3)n2)n1,84.9*,31.8,168.1%,194.8%,60.8*
CC(C)CC(=O)Nc1nnc(SCC(=O)NCC2CCCO2)s1 (centres undefined),12.6,31.1,?,7.0%,-1.7
COc1cc2ncc(S(=O)(=O)c3ccccc3)c(N3CCCC(C)C3)c2cc1OC (centres undefined),-4.3,-21.2,11.0%,?,-0.4
COCCNc1nnc(SCC(=O)NNC(=O)c2ccccc2)s1,-1.4,36.9,18.3%,15.0%,-1.5
COc1ccccc1NS(=O)(=O)c1cc(NC(=O)c2cccs2)ccc1N1CCCCC1,10.1,-37.2,3.7µM*,?,1.0
COc1ccc(N2C(=O)C3CCCN3C2c2ccccc2Cl)cc1 (centres undefined),20.1,35.3,-16.6%,nt,5.4
CCC1CCc2sc(C(=O)N(C)CC(=O)Nc3ccc(OC)cc3)cc2C1 (centres undefined),nt,?,-10.8%,?,nt
O=C(NCc1ccco1)c1cc(-c2ccc(Cl)cc2)on1,76.9,20.3,-7.6%,76.4%,19.9*
SMILES,Shiga inhibitor,HCMV antiviral,Pf growth 96h,Pf growth 48h,CHX counter
COc1ccccc1N(CC(=O)N/N=C(\C)c1ccc(F)cc1)S(=O)(=O)c1ccccc1,nt,-101.3*,?,?,nt
Cc1ccc(NC(=O)c2ccc(CSc3nccc(C)n3)cc2)cc1,18.2,?,-19.3%,-27.5%,12.2
COc1ccc(C)cc1-n1nnnc1SCC1CCCO1 (centres undefined),-3.4,-13.7,?,nt,11.0
CCC(C)NC(=O)c1cc(OC)c(OC)c(OC)c1 (centres undefined),19.3,100.0,2.33µM*,-1.1%,1.2
CN(C(=O)/C=C/c1ccc([N+](=O)[O-])s1)c1ccccc1,64.3,?,?,?,9.8
COc1ccc(-c2nnc(SCC(=O)NCc3ccco3)o2)cc1,92.0*,13.0,25.1%,46.9%,22.2*
NC(=O)c1ncn([C@@H]2O[C@H](CNCc3cccn3-c3ccncc3)[C@@H](O)[C@H]2O)n1,nt,-4.6,nt,nt,nt
Cc1ccc(NC(=O)CSc2nnc3scc(-c4ccccc4)n23)cc1,nt,-19.4,nt,nt,nt
O=C(NCCc1ccccc1)c1ccc2c(c1)nc1n2CCOC1,nt,26.1,nt,nt,nt
O=C(N/N=C/c1cn(-c2ccccc2)nc1-c1cccs1)c1ccc(Cl)cc1,8.1,-11.1,?,?,-3.1
CCOC(=O)CN1C(c2ccc(O)cc2)Nc2ccc(Br)cc2C1c1ccccc1 (centres undefined),-9.0,?,3.29µM*,?,-5.8
C=CCN(CC=C)C(=O)CN1C(=O)NC(c2ccccc2)(c2ccccc2)C1=O,-2.2,-8.4,-5.7%,0.0%,1.7
CC1N(C)c2cc(NC(=O)c3cccs3)c(P(=O)(Nc3ccc([N+](=O)[O-])cc3)N3CCOCC3)cc2C1(C)C (centres undefined),-12.0,?,?,13.1µM*,-1.2
C=CCOC(=O)/C(=C/c1cccnc1)NC(=O)c1ccccc1,-7.4,14.7,33.9%,8.7%,4.3
CC1(C(=O)NS(=O)(=O)C2CC2)CCCN(C(=O)c2cccc(OC(F)(F)F)c2)C1 (centres undefined),nt,-21.6,nt,nt,nt
O=C1c2cccc3c([N+](=O)[O-])ccc(c23)C(=O)N1c1ccccn1,24.4,-103.0*,-11.8%,-0.2%,3.0
CSCCC(NC(N)=O)C(=O)Nc1cccc(C#N)c1 (centres undefined),21.9,-19.8,5.6%,14.1%,-2.1
CCN(CC)c1ccc(N=Cc2ccc(N(CC)CC)cc2O)cc1,28.7,-24.6,nt,1.17µM*,12.0
Cc1c(NC(=O)CN2C(=O)c3ccc([N+](=O)[O-])cc3C2=O)c(=O)n(-c2ccccc2)n1C,7.0,-24.9,26.8%,31.0%,-4.0
COc1ccc(Cl)cc1S(=O)(=O)N1CCN(C(=O)c2cc(OC)c(OC)c(OC)c2)CC1,-11.4,-4.9,11.7µM*,?,-1.7
CCCC1=Nc2cc(C(=O)NC(C)c3ccccc3)ccc2Sc2ccc(C)cc21 (centres undefined),nt,-21.4,nt,nt,nt
COC(=O)c1csc(C(=O)c2c[nH]c3ccccc23)n1,41.8*!,nt,nt,nt,23.2*!
O=C(NC1CC1)c1ccc(F)cc1Cl,3.2,-17.5,nt,24.1%,5.9
CC(=O)N1CCN(C(=O)c2cccc(S(=O)(=O)N3CCOCC3)c2)CC1,nt,-23.0,81.6%,27.7%,nt
COC(=O)c1ccccc1NC(=O)CCCn1nc([N+](=O)[O-])c(Br)c1C,22.6,-3.7,-17.7%,11.5%,3.7
CSc1ccccc1C(=O)N1CCC(n2nccc2NC(=O)C(C)(C)C)CC1,-4.2,27.9,7.6%,?,-1.3
O=[N+]([O-])c1ccc(O)c(C=Nc2ccc3nc(-c4ccccc4)[nH]c3c2)c1,69.6*,8.2,1.47µM*,-9.2%,27.8*
CCn1ncc(C(=O)Nc2cccc(Cl)c2)c1C,30.1*,265.8,295.5%,297.3%,67.5*
